Assay outcomes as filed in PubChem BioAssay.
IL1B secr inh = qHTS for Inhibitors of Inflammasome Signaling: IL-1-beta AlphaLISA Primary Screen | THP-1 LPS/ATP IL-1B secretion, AlphaLISA, 16 h; active compounds read low | activity change, % at 57.5 µM | actives 4.7% (n = 360,000) | AID 743279, 2014; in the data active = activity change below about -50%; inconclusive = mostly about -30% to -49%
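THP-1 cells pretreated 1 hr with compounds (up to 57.5 uM final), then stimulated with LPS (250 ng/mL final) plus ATP (1.25 mM final); secreted IL-1B measured by AlphaLISA after 16 hr, decreased signal indicating inhibition.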
TDP1 cell noCPT = qHTS for Inhibitors of human tyrosyl-DNA phosphodiesterase 1 (TDP1): qHTS in cells in absence of CPT; DT40 Tdp1-/- hTDP1 cells, no CPT, ATP luminescence, 48 h; Potency, µM (titrated, usually from 46.2 µM), inactives show at the top dose activity change, negative = growth inhibition, usual class: inhibitors; actives 15% (n = 420,000); also: potency is read from the fitted curve at half-maximal effect; nearly all actives have a fitted effect of over 55% in size
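Growth of hTDP1-complemented DT40 Tdp1-knockout cells is measured by ATP luminescence after at least 48 hr compound exposure at 37 °C, with DMSO substituting for the 20 nM CPT used in the parallel screen.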
TDP1 cell CPT = qHTS for Inhibitors of human tyrosyl-DNA phosphodiesterase 1 (TDP1): qHTS in cells in presence of CPT; AID 686979, 2013; actives 12% (n = 420,000); Potency, µM (titrated, usually from 46.2 µM), for the others: top-dose activity change, negative = growth inhibition, most hits filed as inhibitors; chicken DT40 Tdp1-/-;hTDP1 cells + 20 nM CPT, ATP luminescence, 48 h; also: potency is read from the fitted curve at half-maximal effect; nearly all actives have a fitted effect of over 55% in size
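Chicken DT40 Tdp1-/- cells stably complemented with human TDP1 were seeded at 400 cells/well in medium containing 20 nM camptothecin, exposed to pin-transferred compounds, and grown at 37 °C for at least 48 hr. Viability was read as ATP luminescence.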
HT1080 IDH1KD tx = qHTS for induction of synthetic lethality in tumor cells producing 2HG: qHTS for the HT-1080-IDH1KD cell line; actives 2% (n = 360,000); HT-1080 IDH1 knockdown viability, ATP luminescence, 48 h; AID 686971, 2013; Potency, µM (titrated, usually from 46.1 µM), inactives show at the highest dose activity, negative = toxicity, actives largely listed as cytotoxic;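 also: potency is read from the fitted curve at half-maximal effect; 0% = DMSO wells and -100% = cell-free medium wells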
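CellTiter-Glo luminescence after 48 h compound exposure at 37 degrees C of IDH1-knockdown HT-1080 cells in 5% FBS RPMI. %Activity scaled between DMSO wells and cell-free media wells, with curves fitted and assigned curve classes.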
ALOX12 inh = Primary qHTS assay for inhibitors of human arachidonate 12S-lipoxygenase (ALOX12): Round 2; Potency, µM (top dose mostly 108 µM), for inactives: at the highest dose activity change, negative = inhibition, usual class: inhibitors; purified 12hLO, xylenol orange hydroperoxide absorbance; Polyunsaturated fatty acid lipoxygenase ALOX12 (Homo sapiens), P18054; actives 1.1% (n = 580,000); AID 1671190, 2021; also: potency is read from the fitted curve at half-maximal effect
Target sequence (P18054 whole entry, looked up): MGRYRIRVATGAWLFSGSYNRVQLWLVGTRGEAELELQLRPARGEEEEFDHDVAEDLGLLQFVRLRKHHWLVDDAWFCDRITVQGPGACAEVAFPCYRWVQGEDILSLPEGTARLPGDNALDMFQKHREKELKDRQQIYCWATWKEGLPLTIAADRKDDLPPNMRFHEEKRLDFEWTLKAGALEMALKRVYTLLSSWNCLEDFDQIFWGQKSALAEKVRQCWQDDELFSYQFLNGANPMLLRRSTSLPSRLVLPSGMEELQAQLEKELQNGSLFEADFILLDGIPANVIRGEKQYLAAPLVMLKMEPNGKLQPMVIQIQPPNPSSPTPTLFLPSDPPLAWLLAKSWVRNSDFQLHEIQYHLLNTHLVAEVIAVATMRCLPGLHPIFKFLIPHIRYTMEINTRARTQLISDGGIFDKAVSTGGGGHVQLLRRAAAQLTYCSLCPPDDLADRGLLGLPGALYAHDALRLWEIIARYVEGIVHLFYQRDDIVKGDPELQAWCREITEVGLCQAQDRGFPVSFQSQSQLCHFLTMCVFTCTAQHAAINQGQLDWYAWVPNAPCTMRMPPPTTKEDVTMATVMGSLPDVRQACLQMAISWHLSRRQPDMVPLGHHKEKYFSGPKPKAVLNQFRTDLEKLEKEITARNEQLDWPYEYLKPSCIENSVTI
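Purified human 12hLO (150 nM final) in 25 mM Hepes, 0.01% Triton X-100, pH 7.0 was preincubated 15 min at room temperature with compound. Then 40 uM arachidonic acid was added, 30 min. Hydroperoxide was read by Fe-XO absorbance ratio 573/405 nm.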
HT1080-NT tox = qHTS for induction of synthetic lethality in tumor cells producing 2HG: qHTS for the HT-1080-NT fibrosarcoma cell line; HT-1080-NT fibrosarcoma viability, CellTiter-Glo ATP luminescence, 48 h; Potency, µM (top dose mostly 46.1 µM), for inactives: at the top dose activity, negative = less viability, actives largely listed as cytotoxic; actives 1.6% (n = 360,000); AID 686970, 2013;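 also: NT is the 2HG producing partner of a matched IDH1 knockdown line; potency is read from the fitted curve at half-maximal effect; 0% = DMSO-treated cells and -100% = media-only wells without cells; nearly all actives have a fitted effect of over 55% in size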
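Fibrosarcoma NT cells, 750 per well in 5% FBS RPMI, were exposed to compound for 48 hours. Viability: CellTiter-Glo luminescence.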
The depositor's hits bear a star; ? = inconclusive; · = no result shown; [ ] = another dose, or the depositor's remark. The entries come from a sample that favours hits as a whole. Unless noted, calls follow the shape of the dose curve; as a rule, active = well fitted curve in the direction sought with a large enough effect; inconclusive = small, poorly fitted or top-dose-only effect, or another doubt; inactive = no such curve, though single readings can be large; an effect the other way counts as inactive or inconclusive. Unless noted, % is scaled to controls: 0 for no effect and ±100 for the full control effect.

SMILES	IL1B secr inh	TDP1 cell noCPT	TDP1 cell CPT	HT1080 IDH1KD tx	ALOX12 inh	HT1080-NT tox
O=C1CCN(C(=O)c2ccccc2)CCCC(C(=O)NCCCN2CCCC2)CCN1 (configuration not stated)	·	·	·	·	40%	·
O=C(CCc1ncc(-c2ccc(F)cc2F)o1)Nc1ccccc1O	·	·	·	·	3%	·
COCC(=O)NCC(C)(C)c1ccccc1	·	·	·	·	21%	·
C=CS(=O)(=O)N(C(=C)C(=O)OC)S(C)(=O)=O	·	·	·	·	-9%	·
Cc1ccc2cccc(NC(=O)COc3ccc(Cl)cc3)c2n1	·	·	·	·	42%	·
CCCc1nc(SCC(=O)Nc2nnc(CC)s2)c2c(=O)n(C)c(=O)n(C)c2n1	29	3.3µM*	6.5µM*	0%	2%	0%
C/C=C(\C)CN1CCN(c2cc(C)ccc2C)CC1	21	-14%	?	-1%	?	10%
CCn1nc(C)cc1C(=O)Sc1cccc(Br)c1	-102*	4.6µM*	3.7µM*	21µM*	-164%	13µM*
O=C(NCc1ccccn1)c1cc(S(=O)(=O)N2CCN(c3ccccc3)CC2)ccc1Cl	18	18µM*	10µM*	1%	-17%	3%
CCCCCn1ccc(=N)cc1	-30	5.2µM*	9.2µM*	-19%	8%	-11%
O=C(N/N=C/c1cn(-c2ccccc2)nc1-c1cccs1)c1ccc(Cl)cc1	-29	?	?	-17%	-7%	-9%
Cc1ccc(CN2CCN(/N=C\c3cccc([N+](=O)[O-])c3)CC2)cc1	-62*	?	3%	-21%	-21%	-17%
NC(=O)CC1CCCCN1C(=O)CCc1ncc(-c2ccccc2)o1 (configuration not stated)	·	·	·	·	0%	·
CC1(C(=O)NCCCN2CCCC2=O)CCCCC(=O)N1 (configuration not stated)	·	·	·	·	13%	·
CCN(CCc1nc2ccc(C)cc2[nH]1)C(=O)c1ccccc1C1CCNC1 (configuration not stated)	·	·	·	·	32%	·
CCCCS(=O)(=O)c1sc2nc3c(cc2c1N)CCCC3	-15	23µM*	12µM*	-16%	5%	-21%
CCOC(=O)c1c(C)oc2nc(C)nc(NCCCN3CCN(c4ccccc4OC)CC3)c12	·	23µM*	?	·	-14%	·
CN1CCN(C(CNC(=O)Nc2ccc(Cl)cc2)c2ccc(F)cc2)CC1 (configuration not stated)	?	?	?	-19%	?	-18%
O=C(CN1C(=O)C(=O)N(CCC2=CCCCC2)C1=O)c1c[nH]c2ccccc12	-59*	?	-13%	-8%	?	-4%
CCOc1ncccc1C(=O)Nc1ccc(C)c(S(=O)(=O)N2CCCCCC2)c1	-4	?	18µM*	-18%	50%	-9%[9.24 µM]
